# Screening data as filed in PubChem BioAssay.
# Vaccinia Venus = qHTS for Stage-Specific Inhibitors of Vaccinia Orthopoxvirus: Venus Reporter Primary qHTS; Vaccinia virus Venus reporter expression, fluorescence; Potency, µM (highest dose often 36.5 µM), for the others: top-dose activity change, negative = inhibition, actives largely listed as inhibitors; hit rate 0.46% among 330,000; calls by dose curve; tested in A549 cells; note: potency is the fitted concentration of half-maximal effect; nearly all actives have a fitted effect of over 30% in size
# MARV entry inh = qHTS for inhibitors of binding or entry into cells for Marburg Virus; Potency, µM (series often up to 37.8 µM), inactives show top-dose activity change, negative = inhibition, hits mostly inhibitors; hit rate 1.8% among 300,000; Marburg virus pseudotyped entry inhibition, cell reporter; calls by dose curve; tested in HEK293 cells; note: potency is the fitted concentration of half-maximal effect
# Vaccinia mCherry = qHTS for Stage-Specific Inhibitors of Vaccinia Orthopoxvirus: mCherry Reporter Primary qHTS; Vaccinia virus mCherry reporter infection, fluorescence; AID 720579, 2013; hit rate 0.63% among 310,000; Potency, µM (series often up to 36.5 µM), without a hit: at the highest dose activity change, negative = inhibition, actives largely listed as inhibitors; calls by dose curve; tested in A549 cells; note: potency is the fitted concentration of half-maximal effect; nearly all actives have a fitted effect of over 35% in size
# LASV entry inh = qHTS for Inhibitors of binding or entry into cells for Lassa Virus; Lassa virus pseudotype entry inhibition, cell reporter; Potency, µM (series often up to 37.9 µM), for the others: at the top dose activity change, negative = inhibition, hits mostly inhibitors; hit rate 1.2% among 300,000; AID 540256, 2011; calls by dose curve; tested in HEK293 cells; note: potency is the fitted concentration of half-maximal effect; nearly all actives have a fitted effect of over 50% in size
# FMDV inh = High Throughput Screening for Foot and Mouth Disease Virus Antivirals; FMDV antiviral cell-based qHTS; Potency, µM (titrated, usually from 57.9 µM), for the others: at the top dose activity change, negative = inhibition, most hits filed as inhibitors; hit rate 1.2% among 410,000; AID 1159524, 2015; calls by dose curve; tested in HEK293T cells; note: read-out not given here; potency is the fitted concentration of half-maximal effect; nearly all actives have a fitted effect of over 45% in size
# HCMV antiviral = qHTS Assay for inhibitors of the human cytomegalovirus (HCMV). HFF cells, HCMV-luciferase reporter, 72 h; active compounds read low. activity change, negative = inhibition, % at 57.5 µM. hit rate 4.5% among 410,000; in the data active = activity change below about -60%; inconclusive = no clear call, values can overlap the other calls; inactive = above about -39%
#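 Inhibition of viral replication was scored as loss of reporter luminescence in HFFs infected with HCMV-luciferase (MOI 1 PFU/cell) for 72 h; compounds tested at 2 doses, normalized to buffer and Salinomycin controls.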
# An asterisk follows results filed as active; i = inactive; ? = inconclusive; . = no result shown; [ ] = remark or other dose. Shown are actives, neighbours in structure and some others; about 6.5% of the full set was active somewhere. % is set by controls: 0 for no effect and ±100 for the full control effect.
SMILES,Vaccinia Venus,MARV entry inh,Vaccinia mCherry,LASV entry inh,FMDV inh,HCMV antiviral
[O-]c1ccccc1-[n+]1c(-c2ccccc2)cc(-c2ccccc2)cc1-c1ccccc1,-27%,.,-29%,.,28µM*,-97*
COc1ccc2[nH]c(C)c(C(=O)CN(C)CC(OC)OC)c2c1,-10%,.,-13%,.,.,.
CC(=O)OC1CC[C@@]2(C)C(CC[C@@]3(C)C2CC=C2C4CC(C)(C)CC[C@]4(C(=O)O)CC[C@@]23C)C1(C)C (stereo not given in full),-16%,.,-19%,.,-7%,.
COc1ccc(C(=O)NCc2c(C)nn(Cc3ccccc3)c2C)cc1S(=O)(=O)N1CCOCC1,.,.,.,.,-14%,-101*
Oc1c(CN2CCCCC2)ccc2cccnc12,?,?,8.9µM*,-15%[46.1 µM],-26%,-74*
O=c1[nH]c2ccccc2n1C1CCN(C(c2cccs2)c2nnnn2Cc2ccccc2)CC1 (stereo not given),?,.,-7%,.,-5%,-96*
CCc1cc2c(nc1CC)CCN(CCC(C)=NO[C@@H](C)c1cn([C@H](CO)Cc3ccccc3)nn1)C2,.,-27%[14.2 µM],.,.,.,.
O=[N+]([O-])c1cccn2cc(-c3ccc(Br)cc3)nc12,-28%,?,?,18%,51%,-62*
C=C[C@@]1(C)CC[C@H](O)[C@H]2C(=O)CCC[C@H]21,.,-28%[14.2 µM],.,.,.,.
COC(=O)c1ccc(NC(=O)C(=O)N2CCN(C(=S)NCCc3ccccc3)CC2)cc1,-16%,-2%,-7%,-2%,-38%,?
O=C(Nc1ccc(N2CCN(C(=O)c3ccccc3)CC2)cc1)c1cc2ccccc2o1,?,?,.,14µM*,14µM*,-66*
c1ccc(OCCSc2nnc3sc4ccccc4n23)cc1,-5%,2.1µM*,i,10µM*,.,?
CCOC(=O)CN1C(=O)NC(c2cccc(C(F)(F)F)c2)C(C(=O)OC)=C1C (stereo not given),.,-11%[14.2 µM],.,.,.,.
CN(C)S(=O)(=O)c1ccc(C(=O)N2CCN(S(=O)(=O)c3cccs3)CC2)cc1,-1%,-24%[46.1 µM],-17%,3%,-20%,-26
COc1ccc(Oc2ncc3nc(CCc4ccccc4)c(=O)n(C4CC4)c3n2)cc1,.,.,.,.,9%,.
COc1c2occc2c(OC(C)=O)c2c(=O)cc(C)oc12,-13%,16%,-2%,-1%,-22%,-67*
Cc1ccsc1C(=O)NCCc1ccc(S(N)(=O)=O)cc1,-4%,?,-7%,-2%[46.1 µM],13%,-22
CC(C)c1ccccc1NC(=O)COC(=O)CCN1C(=O)/C(=C\C=C\c2ccccc2)SC1=S,12%,?,-3%,?,?,-86*
COc1ccc(O)c(CNn2c(-c3ccc(Br)cc3)nc3ccccc3c2=O)c1,-5%,-9%[46.1 µM],-21%,-20%,?,-74*
Cc1ccc(S(=O)(=O)c2nc(S(C)(=O)=O)sc2N2CCCCCC2)cc1,0%[7.34 µM],.,-5%[7.34 µM],.,26%,?
Cc1cc(C)cc(Nc2ccc3nonc3c2[N+](=O)[O-])c1,-11%,-20%,-15%,3%,?,-83*
CC(=O)CC1OC(=O)C(Br)=C1NCc1ccccc1 (stereo not given),-8%,18µM*,i,?,.,?
OC1(c2cccc(C(F)(F)F)c2)CCN(c2ncnc3c2[nH]c2ccccc23)CC1,?,?,?,15%,28µM*,-9
COc1cccc(CNS(=O)(=O)c2ccc3c(c2)CCN3C(=O)C2CCC2)c1,-7%,9%[46.1 µM],-10%,?,4%,-7
CCCc1nc2cccnc2n1C1CCN(C(=O)CC2NC(=O)c3ccccc32)CC1 (stereo not given),-10%,.,-13%,.,-14%,.
SMILES,Vaccinia Venus,MARV entry inh,Vaccinia mCherry,LASV entry inh,FMDV inh,HCMV antiviral
CC(C)(C)OC(=O)C[C@H]1C/C=C\C[C@H](CC(=O)N(CCO)Cc2ccccc2)C(=O)N[C@@H](Cc2ccccc2)COC1=O,-11%,.,-7%,.,-7%,-27
OCCN1CCN(c2ncnc3c2ncn3[C@H]2CN(Cc3ccc(F)cc3)C[C@@H](CO)O2)CC1,0%,.,-16%,.,-4%,-10
CCCCCCCCN1C(=O)[C@H](CC(=O)NCc2cccc(C(F)(F)F)c2)C[C@@]2(C(=O)OCC)CCCC=C12,-21%,.,0%,.,?,-33
N#C/C(C(=O)NCc1ccccc1)=C1\S[C@H](CCO)C(=O)N1c1ccccc1,.,-5%[46.1 µM],.,.,.,.
NCC(c1ccccc1)(c1ccccc1)c1ccccc1,-26%,7.9µM*,-22%,1%,-25%,1
CCn1cc(C(=O)O)c(=O)c2cc(F)c(N3CCN(S(=O)(=O)c4ccc(NC(=O)OC)cc4)CC3)cc21,-5%,?,-10%,-4%,-22%,-63*
